Data: PubChem BioAssay
Where “and” joins values, the source holds several entries; their conditions need not be identical. Equal values may be shown once. Calls of active or inactive are those of the source.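 How the source made its calls, unless noted: active means at least 20% inhibition of 6-phosphogluconate dehydrogenase activity; inactive means the rest.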

Tests used:
[1] = molecular target: 6-phosphogluconate dehydrogenase, decarboxylating (Homo sapiens) (UniProt P52209); experiment: inhibition of human phosphogluconate dehydrogenase – biochemical, recombinant enzyme, NADPH absorbance, primary screen (AID 1159550); conditions: recombinant 6PGD, NADPH absorbance 341 nm; at 10 µM; stronger effect = higher value
6-phosphogluconate dehydrogenase, decarboxylating (Homo sapiens), sequence (P52209 whole entry, looked up): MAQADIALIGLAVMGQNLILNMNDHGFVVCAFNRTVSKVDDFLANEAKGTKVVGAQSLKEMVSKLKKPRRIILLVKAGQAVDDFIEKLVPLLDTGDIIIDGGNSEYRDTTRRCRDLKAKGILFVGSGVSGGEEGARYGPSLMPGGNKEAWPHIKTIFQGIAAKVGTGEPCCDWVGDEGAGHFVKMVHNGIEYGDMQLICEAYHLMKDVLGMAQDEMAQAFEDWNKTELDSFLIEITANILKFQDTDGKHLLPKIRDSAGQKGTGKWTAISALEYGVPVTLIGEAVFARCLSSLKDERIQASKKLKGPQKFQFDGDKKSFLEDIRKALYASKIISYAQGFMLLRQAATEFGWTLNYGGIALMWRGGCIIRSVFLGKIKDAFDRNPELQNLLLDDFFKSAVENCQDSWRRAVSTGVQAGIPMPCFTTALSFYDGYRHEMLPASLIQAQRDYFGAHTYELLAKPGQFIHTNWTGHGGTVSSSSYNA

[2] = EMT-state selective cytotoxicity in co-culture – imaging, PC-3E GFP, TEM4-18 mCherry, primary screen (AID 1345086;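 active means compounds killing one labelled cell type while sparing the other, by normalised counts and ratio limits, not self-fluorescent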;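 on all read-outs here: cells exposed to compound for 72 h before imaging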;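 on red/green cell ratio (normalised): normalised mesenchymal count divided by normalised epithelial count so high means epithelial killing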); conditions: PC-3E GFP / TEM4-18 mCherry co-culture, imaging cell counts, at 1 µM; for red/green cell ratio (normalised): actives lie on both sides, counts scaled to control wells, 1 = unselective
[3] = molecular target: Mitogen-activated protein kinase 7 (Homo sapiens) (UniProt Q13164); experiment: Gal4-ERK5 driven luciferase induction – cell-based, HTS, primary screen (AID 1508626;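 active means luciferase signal above three times the same-plate solvent-only control wells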;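 further: luciferase driven by Gal4-ERK5 fusion binding five Gal4 sites before minimal TATA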); conditions: HeLa Gal4-ERK5 transactivation, 18 h, at 5 µM, stronger effect = higher value
Mitogen-activated protein kinase 7 (Homo sapiens), sequence (Q13164 whole entry, looked up, the tested form may be a part): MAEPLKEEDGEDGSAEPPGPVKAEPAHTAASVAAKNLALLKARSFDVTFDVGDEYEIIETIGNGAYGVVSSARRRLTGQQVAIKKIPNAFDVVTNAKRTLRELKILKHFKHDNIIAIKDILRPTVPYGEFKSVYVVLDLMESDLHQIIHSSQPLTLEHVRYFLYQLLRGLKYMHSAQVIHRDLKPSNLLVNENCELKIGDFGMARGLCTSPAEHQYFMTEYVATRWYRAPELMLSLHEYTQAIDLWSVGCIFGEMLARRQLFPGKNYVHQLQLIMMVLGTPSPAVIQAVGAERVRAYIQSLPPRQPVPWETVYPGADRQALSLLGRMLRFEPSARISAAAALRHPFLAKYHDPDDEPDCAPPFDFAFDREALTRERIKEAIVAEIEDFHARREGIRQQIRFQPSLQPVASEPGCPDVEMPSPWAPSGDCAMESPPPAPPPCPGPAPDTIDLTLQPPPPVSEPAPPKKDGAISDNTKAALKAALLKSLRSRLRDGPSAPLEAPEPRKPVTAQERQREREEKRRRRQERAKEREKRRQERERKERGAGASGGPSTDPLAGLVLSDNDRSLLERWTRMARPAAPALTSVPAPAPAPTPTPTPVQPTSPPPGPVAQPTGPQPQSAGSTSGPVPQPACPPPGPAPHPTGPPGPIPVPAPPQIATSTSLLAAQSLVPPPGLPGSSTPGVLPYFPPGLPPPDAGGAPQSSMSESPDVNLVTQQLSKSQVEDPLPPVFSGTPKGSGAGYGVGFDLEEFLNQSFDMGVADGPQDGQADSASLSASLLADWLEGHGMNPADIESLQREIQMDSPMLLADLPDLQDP

[4] = measured here: epithelial PC-3E GFP cell survival
[5] = measured here: mesenchymal TEM4-18 mCherry cell survival

CC(=O)c1c(O)cc(O)cc1O
inhibition [1]: -5.07% (inactive) | red/green cell ratio (normalised) [2]: 1.24 (inactive) | normalised cell number [2, 4]: 0.74 | normalised cell number [2, 5]: 0.92 | luciferase signal [3]: 44 AU (inactive)

CC1(C)CC2C1CCC1(C)OC1CCC2(C)O (stereo not given)
inhibition [1]: 19.1% (inactive) | red/green cell ratio (normalised) [2]: 1.05 (inactive) | normalised cell number [2, 4]: 0.98 | normalised cell number [2, 5]: 1.02 | luciferase signal [3]: 620 AU (active)

CCOC(=O)c1c(C)cc(O)c(C=O)c1O
inhibition [1]: -5.47% (inactive) | red/green cell ratio (normalised) [2]: 0.95 (inactive) | normalised cell number [2, 4]: 0.99 | normalised cell number [2, 5]: 0.94 | luciferase signal [3]: 56 AU (inactive)

S=c1[nH]c2ccccc2s1
inhibition [1]: -1.67% (inactive) | red/green cell ratio (normalised) [2]: 0.97 (inactive) | normalised cell number [2, 4]: 1.13 | normalised cell number [2, 5]: 1.09 | luciferase signal [3]: 48 AU (inactive)

COc1cc(O)c(C)c(O)c1
inhibition [1]: 5.9% (inactive) | red/green cell ratio (normalised) [2]: 0.94 (inactive) | normalised cell number [2, 4]: 1.19 | normalised cell number [2, 5]: 1.12 | luciferase signal [3]: 48 AU (inactive)

C=C1C2CC[C@@]3(C)[C@H](c4ccoc4)OC(=O)C[C@]13O[C@H]1CC(O)C(C)(C)C(CC(=O)OC)[C@@]21C (stereo not given in full)
inhibition [1]: 24.1% (active) | red/green cell ratio (normalised) [2]: 1.02 (inactive) | normalised cell number [2, 4]: 0.98 | normalised cell number [2, 5]: 1 | luciferase signal [3]: 16 AU (inactive)

COc1cc(O)cc(OC)c1OC
inhibition [1]: -0.756% (inactive) | red/green cell ratio (normalised) [2]: 1.04 (inactive) | normalised cell number [2, 4]: 1.01 | normalised cell number [2, 5]: 1.04 | luciferase signal [3]: 20 AU (inactive)

COc1cc(/C=C/C(=O)O)cc(OC)c1OC
inhibition [1]: -1.71% (inactive) | red/green cell ratio (normalised) [2]: 0.99 (inactive) | normalised cell number [2, 4]: 1.06 | normalised cell number [2, 5]: 1.04 | luciferase signal [3]: 52 AU (inactive)

O=c1cc(-c2cc(O)c(O)c(O)c2)oc2cc(O)cc(O)c12
inhibition [1]: 5.62% (inactive) | red/green cell ratio (normalised) [2]: 1.14 (inactive) | normalised cell number [2, 4]: 0.99 | normalised cell number [2, 5]: 1.12 | luciferase signal [3]: 72 AU (inactive)

C=CCSCC=C
inhibition [1]: -1.41% (inactive) | red/green cell ratio (normalised) [2]: 1.04 (inactive) | normalised cell number [2, 4]: 1.02 | normalised cell number [2, 5]: 1.06 | luciferase signal [3]: 20 AU (inactive)

Cc1cc(O)cc(=O)o1
inhibition [1]: 18.1% (inactive) | red/green cell ratio (normalised) [2]: 0.97 (inactive) | normalised cell number [2, 4]: 1.03 | normalised cell number [2, 5]: 1.01 | luciferase signal [3]: 52 AU (inactive)

C=C1C(N)CC2CC1C2(C)C (stereo not given)
inhibition [1]: 16.7% (inactive) | red/green cell ratio (normalised) [2]: 1.05 (inactive) | normalised cell number [2, 4]: 1.09 | normalised cell number [2, 5]: 1.15 | luciferase signal [3]: 60 AU (inactive)

CC(C)[C@@H]1CC[C@@H](C)CC1=O
inhibition [1]: 15.9% (inactive) | red/green cell ratio (normalised) [2]: 0.93 (inactive) | normalised cell number [2, 4]: 1.16 | normalised cell number [2, 5]: 1.08 | luciferase signal [3]: 52 AU (inactive)

COc1cccc(O)c1O
inhibition [1]: -0.395% (inactive) | red/green cell ratio (normalised) [2]: 0.97 (inactive) | normalised cell number [2, 4]: 0.99 | normalised cell number [2, 5]: 0.96 | luciferase signal [3]: 52 AU (inactive)

CC(=O)O[C@H]1CCC2(C)C3=C(CCC2C1(C)C)[C@]1(C)CCC(C(C)CCC=C(C)C)[C@@]1(C)CC3 (stereo not given in full)
inhibition [1]: 12.8% (inactive) | red/green cell ratio (normalised) [2]: 0.97 (inactive) | normalised cell number [2, 4]: 0.86 | normalised cell number [2, 5]: 0.83 | luciferase signal [3]: 52 AU (inactive)

CCOc1cccc(C(=O)c2ccc(O)c(O)c2O)c1
inhibition [1]: 11.3% (inactive) | red/green cell ratio (normalised) [2]: 0.95 (inactive) | normalised cell number [2, 4]: 1.01 | normalised cell number [2, 5]: 0.96 | luciferase signal [3]: 116 AU (inactive)

C=CCCCCCCCCCCCC(O)CC(O)COC(C)=O (stereo not given) (tested in a mixture with another compound)
inhibition [1]: 4.12% (inactive) | red/green cell ratio (normalised) [2]: 0.92 (inactive) | normalised cell number [2, 4]: 1 | normalised cell number [2, 5]: 0.92 | luciferase signal [3]: 36 AU (inactive)

C=CC(C1=CC(=O)C(OC)=CC1=O)c1ccc(O)cc1 (stereo not given)
inhibition [1]: 1.39% (inactive) | red/green cell ratio (normalised) [2]: 0.91 (inactive) | normalised cell number [2, 4]: 1.05 | normalised cell number [2, 5]: 0.95 | luciferase signal [3]: 136 AU (inactive)

CC1=CC2C(CC1=O)C(C)=CCC2C(C)C (stereo not given)
inhibition [1]: 2.64% (inactive) | red/green cell ratio (normalised) [2]: 1.21 (inactive) | normalised cell number [2, 4]: 1.06 | normalised cell number [2, 5]: 1.28 | luciferase signal [3]: 24 AU (inactive)

COc1ccc2c(c1)OC[C@@H](Cc1ccc(OC)c(OC)c1)[C@H]2O
inhibition [1]: 15.8% (inactive) | red/green cell ratio (normalised) [2]: 1.09 (inactive) | normalised cell number [2, 4]: 0.98 | normalised cell number [2, 5]: 1.07 | luciferase signal [3]: 76 AU (inactive)

COc1ccc2c(c1)OCC(Cc1ccc(OC)c(O)c1)C2=O (stereo not given)
inhibition [1]: 13.3% (inactive) | red/green cell ratio (normalised) [2]: 0.88 (inactive) | normalised cell number [2, 4]: 0.74 | normalised cell number [2, 5]: 0.65 | luciferase signal [3]: 52 AU (inactive)

O=C(O)CCCCCCCCCCCCC1C=CCC1 (stereo not given)
inhibition [1]: -14% (inactive) | red/green cell ratio (normalised) [2]: 1 (inactive) | normalised cell number [2, 4]: 1.02 | normalised cell number [2, 5]: 1.02 | luciferase signal [3]: 20 AU (inactive)

O=c1c(-c2ccccc2)coc2cc(O)cc(O)c12
inhibition [1]: -1.41% (inactive) | red/green cell ratio (normalised) [2]: 0.93 (inactive) | normalised cell number [2, 4]: 1.2 | normalised cell number [2, 5]: 1.12 | luciferase signal [3]: 40 AU (inactive)

CC(=O)Oc1cc(OC(C)=O)c2c(c1)O[C@H](c1ccc(OC(C)=O)c(OC(C)=O)c1)[C@H](OC(C)=O)C2
inhibition [1]: 13.2% (inactive) and -3.23% (inactive) | red/green cell ratio (normalised) [2]: 0.86 (inactive) | normalised cell number [2, 4]: 1.41 | normalised cell number [2, 5]: 1.21 | luciferase signal [3]: 48 AU (inactive)

COc1cc(-c2coc3cc(O[C@@H]4O[C@H](CO)[C@@H](O)[C@H](O)[C@H]4O)c(OC)c(O)c3c2=O)cc(O)c1OC
inhibition [1]: -0.763% (inactive) | red/green cell ratio (normalised) [2]: 0.96 (inactive) | normalised cell number [2, 4]: 0.99 | normalised cell number [2, 5]: 0.95 | luciferase signal [3]: 68 AU (inactive)

O=c1cc(-c2ccc(O)cc2)oc2cc(O[C@@H]3O[C@H](CO)[C@@H](O)[C@H](O)[C@H]3O[C@@H]3OC[C@](O)(CO)[C@H]3O)cc(O)c12
inhibition [1]: -39.6% (inactive) | red/green cell ratio (normalised) [2]: 0.8 (inactive) | normalised cell number [2, 4]: 1.3 | normalised cell number [2, 5]: 1.03 | luciferase signal [3]: 196 AU (active)

O=C(O)C1(O)C[C@@H](O)C(O)[C@H](O)C1 (stereo not given in full)
inhibition [1]: 5.01% (inactive) | red/green cell ratio (normalised) [2]: 0.8 (inactive) | normalised cell number [2, 4]: 1.27 | normalised cell number [2, 5]: 1.02 | luciferase signal [3]: 12 AU (inactive)

C=C1[C@H]2CC[C@@]3(C)[C@H](c4ccoc4)OC(=O)C[C@]13O[C@H]1C[C@H](O)C(C)(C)[C@H](CC(=O)OC)[C@]12C
inhibition [1]: -1.87% (inactive) | red/green cell ratio (normalised) [2]: 1.12 (inactive) | normalised cell number [2, 4]: 0.91 | normalised cell number [2, 5]: 1.02 | luciferase signal [3]: 8 AU (inactive)

CC(C)=CC1C(CO)C1(C)C (stereo not given)
inhibition [1]: 2.26% (inactive) | red/green cell ratio (normalised) [2]: 0.97 (inactive) | normalised cell number [2, 4]: 0.97 | normalised cell number [2, 5]: 0.94 | luciferase signal [3]: 68 AU (inactive)

COc1c(CC(=O)c2cc3c(cc2O)OC(C)(C)C(O)C3)ccc2c1C=CC(C)(C)O2 (stereo not given)
inhibition [1]: 5.33% (inactive) | red/green cell ratio (normalised) [2]: 0.66 (inactive) | normalised cell number [2, 4]: 1.48 | normalised cell number [2, 5]: 0.97 | luciferase signal [3]: 40 AU (inactive)

c1ccc2c(c1)CN1CCCC1=N2
inhibition [1]: -1.15% (inactive) | red/green cell ratio (normalised) [2]: 1.13 (inactive) | normalised cell number [2, 4]: 0.94 | normalised cell number [2, 5]: 1.06 | luciferase signal [3]: 52 AU (inactive)

CC(=O)O[C@H]1C[C@@H](OC(C)=O)C(C)(C)C2CC(=O)[C@]3(C)C(CC[C@@]4(C)[C@H](C(=O)O)OC(=O)C5OC543)[C@]21C (stereo not given in full)
inhibition [1]: 1.04% (inactive) | red/green cell ratio (normalised) [2]: 1 (inactive) | normalised cell number [2, 4]: 0.99 | normalised cell number [2, 5]: 0.99 | luciferase signal [3]: 120 AU (inactive)

COc1ccc(-c2oc3ccccc3c(=O)c2O)cc1OC
inhibition [1]: 8.6% (inactive) | red/green cell ratio (normalised) [2]: 0.86 (inactive) | normalised cell number [2, 4]: 1.06 | normalised cell number [2, 5]: 0.91 | luciferase signal [3]: 52 AU (inactive)

COc1c(-c2coc3cc4c(cc3c2=O)CC(OC(C)=O)C(C)(C)O4)ccc2c1C=CC(C)(C)O2 (stereo not given)
inhibition [1]: 13.9% (inactive) | red/green cell ratio (normalised) [2]: 0.78 (inactive) | normalised cell number [2, 4]: 1.02 | normalised cell number [2, 5]: 0.8 | luciferase signal [3]: 56 AU (inactive)

Nc1nc2ncc(=O)[nH]c2c(=O)[nH]1
inhibition [1]: -1.84% (inactive) | red/green cell ratio (normalised) [2]: 1.01 (inactive) | normalised cell number [2, 4]: 1.17 | normalised cell number [2, 5]: 1.18 | luciferase signal [3]: 56 AU (inactive)

CCOc1ccc(C(=O)c2ccc(OC)c(O)c2O)cc1
inhibition [1]: -3.36% (inactive) | red/green cell ratio (normalised) [2]: 0.9 (inactive) | normalised cell number [2, 4]: 0.9 | normalised cell number [2, 5]: 0.81 | luciferase signal [3]: 68 AU (inactive)

CCCCCC(=O)Cc1cc(O)cc(O)c1C(=O)Oc1cc(CC(=O)CCCCC)c(C(=O)O)c(OC)c1
inhibition [1]: 6.8% (inactive) | red/green cell ratio (normalised) [2]: 1.08 (inactive) | normalised cell number [2, 4]: 0.95 | normalised cell number [2, 5]: 1.03 | luciferase signal [3]: 160 AU (inactive)
